Screens as filed in PubChem BioAssay.
PAFAH2 FP inh = PAFAH2 (human) inhibition. AID 492956. Q99487. inhibition, % at 3.39 µM. 340,000 tested, 0.99% active. recombinant PAFAH2, FP-rhodamine activity probe, fluorescence polarization;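 active means inhibition above the mean over all tested compounds plus 3 SD, cut at about 30% in these data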;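 further: inhibitors block probe labeling of enzyme so polarization drops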
PP1 inh = blocks human PP1-alpha phosphatase, a PP5 counter-screen. purified PP1alpha, OMFP fluorescence. P62136. inhibition, % at 6.7 µM. 320,000 tested, 0.9% active;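 active means inhibition above the mean inhibition of all tested compounds plus 3 SD, computed separately for each screening campaign, cut at about 15% in these data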
pPAFAH inh = pPAFAH (human) enzyme inhibition; Q13093; recombinant pPAFAH, FP-rhodamine probe fluorescence polarization; inhibition, % at 3.39 µM; 330,000 tested, 1.5% active; AID 463082;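 active means inhibition above the mean inhibition across the screen plus 3 SD, cut at about 25% in these data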;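 further: inhibitors block binding of the rhodamine activity-based probe so polarization drops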
PAFAH1B2 FP inh = PAFAH1B2 (human) inhibition | P68402 | recombinant PAFAH1B2, FP-rhodamine activity probe, fluorescence polarization | inhibition, % at 3.39 µM | 340,000 tested, 1.2% active | AID 492953;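 active means inhibition above the mean of all tested compounds plus 3 SD, cut at about 24% in these data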
Target sequence (P68402 whole entry, looked up): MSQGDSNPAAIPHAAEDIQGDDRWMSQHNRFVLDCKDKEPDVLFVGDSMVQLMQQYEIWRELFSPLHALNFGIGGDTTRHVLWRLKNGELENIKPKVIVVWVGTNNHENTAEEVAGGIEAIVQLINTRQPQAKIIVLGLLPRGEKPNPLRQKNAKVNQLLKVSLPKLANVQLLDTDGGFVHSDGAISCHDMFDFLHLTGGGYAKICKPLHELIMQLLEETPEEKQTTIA
PAFAH1B3 inh = PAFAH1B3 (human) inhibition | AID 492972 | recombinant PAFAH1B3, FP-rhodamine probe, fluorescence polarization | Q15102 | inhibition, % at 3.39 µM | 340,000 tested, 0.28% active;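 active means inhibition above the screen-wide average of all tested compounds plus 3 SD, cut at about 25% in these data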
Target sequence (Q15102 whole entry, looked up): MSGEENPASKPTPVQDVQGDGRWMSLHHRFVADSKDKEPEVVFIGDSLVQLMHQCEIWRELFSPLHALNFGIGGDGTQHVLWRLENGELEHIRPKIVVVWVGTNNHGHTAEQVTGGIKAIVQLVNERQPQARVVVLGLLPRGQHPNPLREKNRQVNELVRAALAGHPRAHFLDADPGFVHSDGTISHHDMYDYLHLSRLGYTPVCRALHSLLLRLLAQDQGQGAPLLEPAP
PP5 inh = PP5 (human) phosphatase inhibition | inhibition, % at 6.7 µM | 320,000 tested, 0.18% active | purified PP5c, OMFP substrate fluorescence | P53041;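 active means inhibition above the campaign's mean inhibition across all tested compounds plus 3 SD, cut at about 9.5% in these data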
PP5 inh confirm = confirmation of human PP5 phosphatase inhibitors. shares compounds with PP5 inh. Purified PP5, fluorogenic phosphatase substrate, fluorescence. inhibition, % at 6.7 µM. 460 tested, 22% active. AID 2331; in the data active means inhibition above about 9.5%
PP1 inh counter = PP1 phosphatase inhibition, counter-screen for PP5 inhibitors; shares compounds with PP5 inh; PP1 enzyme, fluorescent phosphatase substrate; inhibition, % at 6.7 µM; 460 tested, 4% active; in the data active means inhibition above about 16%
A number is an active result; - = inactive; . = no result given. Compounds with a hit are over-represented: about 3.4% of the library has one in this group of screens.

SMILES	PAFAH2 FP inh	PP1 inh	pPAFAH inh	PAFAH1B2 FP inh	PAFAH1B3 inh	PP5 inh	others
O=P(NC(c1ccccc1)c1ccccc1)(Oc1ccccc1)Oc1ccccc1	-	-	-	-	-	-
Cc1cc(/C=C2\C(=O)NC(=O)N(c3ccc(F)cc3)C2=O)c(C)n1-c1ccc(C(=O)O)cc1	-	-	-	-	-	-
O=C(O)CCC(=O)NCCC1=c2ccccc2=N/C1=C\c1c(O)n(Cc2ccc(F)cc2)c(=S)[nH]c1=O	38	-	-	41	-	-
O=[P+](Cc1ccccc1)Cc1ccccc1	-	-	-	-	-	-
Oc1c(Br)cc(Br)cc1Br	-	-	-	-	-	-
COc1cc2[nH]c(=S)n(-c3ccccc3)c(=O)c2cc1OC	-	-	-	-	-	-
Cc1ccc(OCCn2cccc2/C=C2/C(=O)NC(=O)N(Cc3ccco3)C2=O)cc1	-	-	-	25	-	-
CC(C)CCn1c(N)c(C(=O)NCc2cccs2)c2nc3ccccc3nc21	-	-	-	-	-	-
O=P(O)(Oc1ccccc1)OC(c1ccccc1)C(F)(F)F (centres undefined)	67	-	-	52	-	-
COC(=O)C1=C(c2cccc(OCc3ccccc3)c2)C[C@@H]2CC[C@H]1N2C(=O)NCc1ccccc1OC	-	-	-	-	-	-
COCCNC(=O)c1c(N)n(CCC(C)C)c2nc3ccccc3nc12	-	-	-	-	-	11	PP5 inh confirm=23;PP1 inh counter=-
O=C(Nc1ccc(Cl)cc1)O/N=C(\c1ccccc1)c1ccccn1	-	-	-	-	-	-
COC(=O)C(O)(c1ccc(NC(=S)NC(=O)c2ccccc2)cc1)C(F)(F)F (centres undefined)	-	-	34	-	-	-
C/C(=N\NC(=O)c1ccncc1)c1c(O)n(Cc2ccccc2)c(=O)[nH]c1=O	-	-	-	-	-	-
C/C(=N\NC(=O)c1ccccc1Cl)c1c(O)n(C2CCCCC2)c(=O)[nH]c1=O	-	-	-	-	-	-
COc1cc(OC)c2c(c1)O[C@@H](c1ccc(OC)c(OC)c1)[C@H](O)C2	-	-	-	-	-	-
Cc1ccc2c(c1)=NC(=O)/C(=C/c1c(O)[nH]c(=O)[nH]c1=O)C=2	-	-	-	33	-	-
Cc1cc(/C=C2\C(=O)NC(=O)N(Cc3ccccc3)C2=O)c(C)n1-c1ccc(Cl)c(C(=O)O)c1	43	-	28	-	-	-
COC(=O)C1=C(c2cc3ccccc3s2)C[C@@H]2CC[C@H]1N2C(=O)NCc1ccccc1	-	-	-	-	-	-
N=c1sccn1Cc1ccc(Cl)cc1Cl	-	-	-	-	-	-
CCCNC(=O)N1[C@H]2CC[C@@H]1C(C(=O)OC)=C(c1ccc(S(C)(=O)=O)cc1)C2	-	-	-	-	-	-
CCCCC(=O)N/N=C/c1c(O)n(Cc2ccc(F)cc2)c(=O)[nH]c1=O	-	-	-	-	-	-
O=C(c1cc2cc(F)ccc2[nH]1)N1CCC2(CC1)OCCO2	-	17	-	-	-	-
O=C1NC(=O)N(Cc2ccccc2)C(=O)/C1=C\C=C\c1ccco1	-	-	-	-	-	-
Cc1cc(C)n(CCOC(=O)C2C(C=C(Cl)Cl)C2(C)C)n1 (centres undefined)	-	-	-	-	-	-
SMILES	PAFAH2 FP inh	PP1 inh	pPAFAH inh	PAFAH1B2 FP inh	PAFAH1B3 inh	PP5 inh	others
O=C(Nc1ccc(Cl)cc1C(=O)c1ccccc1)c1ccccc1	-	-	29	-	-	-
Cc1ccc2c(c1)=C/C(=C\c1c(O)[nH]c(=S)[nH]c1=O)C(=O)N=2	.	-	-	.	.	-
CCCNC(=O)N1[C@H]2CC[C@@H]1C(C(=O)OC)=C(c1ccc(C(C)=O)cc1)C2	-	-	-	-	-	-
O=C1NC(=O)N(Cc2ccco2)C(=O)/C1=C/C=C/c1ccco1	33	-	33	-	-	-
CCCCNC(=O)c1c(N)n(CCCOC)c2nc3ccccc3nc12	-	-	-	-	-	-
O=C(c1cc2cc(Cl)ccc2[nH]1)N1CCC2(CC1)OCCO2	-	-	-	-	-	-
CCCCCCC(C)(C)c1ccc([C@@H]2C[C@H](O)CC[C@H]2CCCO)c(O)c1	-	-	-	-	-	10	PP5 inh confirm=-;PP1 inh counter=-
CN1C[C@H](CNC(=O)OCc2ccccc2)C[C@@H]2c3cccc4c3c(cn4C)C[C@H]21	-	-	27	-	-	-
Oc1c(Br)c(Br)c(Br)c(Br)c1Br	-	-	32	41	-	-
C=CCn1c(O)c(C(C)=NC2CC2)c(=O)[nH]c1=O	-	-	-	-	-	-
Cc1ccc(CN2C(=O)CN=C(c3ccccc3)c3ccccc32)cc1	-	-	-	28	-	-
BrCC(Br)C1CCC(Br)C(Br)C1 (centres undefined)	-	-	-	51	-	-
CC(=O)c1ccc2c(c1)C1C(Cl)C(Sc3ccccc3[N+](=O)[O-])CC1C(c1ccccc1[N+](=O)[O-])N2 (centres undefined)	-	16	-	-	-	-
C/C(=N\NC(=O)c1ccccc1O)c1c(O)n(Cc2ccccc2)c(=O)[nH]c1=O	-	-	25	28	-	-
Clc1ccc(CO/N=C(\Cn2ccnc2)c2ccc(Cl)cc2Cl)c(Cl)c1	.	33	-	.	.	-
Cc1cc(/C=C2/C(=O)NC(=O)N(c3ccccc3)C2=O)c(C)n1-c1ccc(F)cc1	-	-	-	25	-	-
CN1C[C@H](CO)C[C@@H]2c3cccc4[nH]cc(c34)C[C@H]21	-	-	-	-	-	-
CC(C)OCCCNC(=O)c1c(N)n(Cc2cccs2)c2nc3ccccc3nc12	-	-	-	-	-	12	PP5 inh confirm=15;PP1 inh counter=-
CC(=O)c1ccc2c(c1)C1C(Cl)C(Sc3ccccc3[N+](=O)[O-])CC1C(c1ccccc1)N2 (centres undefined)	-	-	-	-	-	-
Cn1cccc1/C=C1\C(=O)NC(=O)N(Cc2ccco2)C1=O	-	.	.	-	-	.
O=C1C(=O)c2ccccc2-c2ccccc21	58	40	-	43	71	-
O=C1CC(N2CC=C(c3ccccc3)CC2)C(=O)N1c1ccc(F)cc1 (centres undefined)	-	-	-	-	-	-
CN(C)c1ccc(/C=C2/C(=O)NC(=O)N(CCc3ccc(F)cc3)C2=O)cc1	-	-	-	-	-	-
O=C(N/N=C/c1c(O)n(Cc2ccc(F)cc2)c(=O)[nH]c1=O)c1ccccc1	-	-	-	35	-	-
C/C(=N\NC(=O)c1ccccc1O)c1c(O)n(C2CCCCC2)c(=O)[nH]c1=O	-	-	26	-	-	-
O=C1CC(=O)N(Cc2ccccc2)C(=S)N1	-	-	-	31	-	-
